# Screens as filed in PubChem.
# TRPML1 inh – blocks the human TRPML1 channel; Q9GZU1; TRPML1-inducible cells, Ca2+ dye fluorescence, FDSS; hits give low values; inhibition of EC80 agonist-evoked calcium signal; activity change, negative = inhibition, % (concentration not given with the values); actives 0.02% (n = 390,000); AID 624415; in the data active means activity change below about -50%; inconclusive means between about -30% and that limit;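 further: stimulus is agonist 54-4 at its EC80 concentration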
#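 Calcium fluorescence in TRPML1-DL cells induced overnight with Tet: a 110 s read after compound pin addition, then a 110 s antagonist read after challenge with 54-4 at 4 uM final (EC80).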
# TRPV1 PAM – human TRPV1 potentiation. Q8NER1. TRPV1-expressing cells, Fluo-8 calcium influx, capsaicin EC20 potentiation. potentiation, % at 8.33 µM. actives 0.02% (n = 320,000). AID 540277; in the data active means potentiation above about 80%; inconclusive means between about 30% and that limit
# Target sequence (Q8NER1 whole entry, looked up): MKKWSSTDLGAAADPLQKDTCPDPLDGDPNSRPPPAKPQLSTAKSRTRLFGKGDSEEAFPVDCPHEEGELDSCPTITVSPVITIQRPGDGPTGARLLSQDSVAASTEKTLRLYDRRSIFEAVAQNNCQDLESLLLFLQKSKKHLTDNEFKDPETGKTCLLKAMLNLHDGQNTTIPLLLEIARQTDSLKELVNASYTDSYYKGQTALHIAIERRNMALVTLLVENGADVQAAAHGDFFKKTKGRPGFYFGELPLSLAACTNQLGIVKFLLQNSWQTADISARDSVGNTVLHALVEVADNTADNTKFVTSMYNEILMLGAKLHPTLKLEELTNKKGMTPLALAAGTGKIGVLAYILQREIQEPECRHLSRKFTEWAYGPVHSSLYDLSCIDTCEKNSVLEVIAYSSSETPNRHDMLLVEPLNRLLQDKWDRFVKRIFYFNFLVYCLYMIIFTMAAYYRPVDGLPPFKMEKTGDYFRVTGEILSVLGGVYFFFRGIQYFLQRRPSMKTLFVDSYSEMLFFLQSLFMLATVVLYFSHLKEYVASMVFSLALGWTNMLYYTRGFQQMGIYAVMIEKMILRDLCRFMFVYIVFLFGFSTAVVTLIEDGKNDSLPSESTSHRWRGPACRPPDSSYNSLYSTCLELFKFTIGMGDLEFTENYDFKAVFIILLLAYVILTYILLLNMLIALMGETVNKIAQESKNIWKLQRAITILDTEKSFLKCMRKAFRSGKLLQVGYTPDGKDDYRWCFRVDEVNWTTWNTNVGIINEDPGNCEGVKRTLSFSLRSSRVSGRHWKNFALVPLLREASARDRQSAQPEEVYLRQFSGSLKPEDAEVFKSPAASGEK
#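 Fluo-8 calcium influx in TRPV1-expressing cells, kinetic read (ex 480/em 520 nm). Compound added and read 3 min for agonist activity, followed by capsaicin at EC20 final and 2 min further read for enhancement.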
# TRPML1 agonist – activates the human TRPML1 channel. Q9GZU1. actives 0.12% (n = 410,000). activation, % (test concentration not listed). AID 624414. TRPML1-expressing cells, Ca2+ dye fluorescence, FDSS; in the data active means activation above about 50%; inconclusive means mostly about 30% to 49%
#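 Agonist activity was taken from a 110 s kinetic Ca2+ dye read on the FDSS after pinning compounds onto TRPML1-DL cells. The cells were seeded at 1,500/well with Tet inducer, incubated about 16 h, then dye-loaded at room temperature.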
# TRPV1 agonist – activates the human vanilloid receptor TRPV1. activation, % at 8.33 µM. TRPV1-expressing cells, Fluo-8 calcium influx, agonist mode. Q8NER1. AID 540275. actives 0.19% (n = 320,000); in the data active means activation above about 80%; inconclusive means between about 30% and that limit
#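 Fluo-8 calcium influx in TRPV1-expressing cells, kinetic read (ex 480/em 520 nm). Compound added and read 3 min for agonist activity, followed by capsaicin at EC20 final and 2 min further read for enhancement.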
# TRHR agonist-1 – TRH receptor (human) agonism. actives 0.18% (n = 360,000). activation, % at 2 µM. TRHR cells, calcium flux fluo-8, FDSS agonist mode; in the data active means activation above about 30%
#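 Agonist-mode FDSS calcium read (Ex 480/Em 530, 1 s cycles) in 1536-well TRHR cells with fluo-8 dye, after 10-cycle baseline and 23 nL compound addition; TRH at EC20 (10 nM final) added afterwards for the enhancer phase.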
# TRHR enhancer-1 – TRH receptor (human) allosteric enhancement. P34981. TRHR cells, fluo-8 calcium fluorescence, EC20 TRH enhancement. enhancement, % at 2 µM. actives 0.66% (n = 360,000). AID 493056; in the data active means enhancement above about 30%
#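 TRHR-expressing cells loaded with fluo-8 calcium dye were read kinetically (ex 480/em 530) during compound addition, then stimulated with an EC20 of TRH (10 nM final). Enhancement of the Gq-mediated intracellular calcium response was scored.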
# TRHR enhancer-2 – human TRH receptor allosteric enhancement confirmation | activity change, negative = inhibition, % at 46.1 µM | TRH receptor cell assay, enhancer confirmation qHTS | 970 tested, under 10 active | shares compounds with TRHR enhancer-1 | AID 493076;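 further: compound effect scored on response to added TRH at EC20 of 10 nM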
# TRHR agonist-2 – human TRH receptor agonism confirmation. Potency, µM (doses to about 46.1 µM), hits mostly activators. actives 8% (n = 970). TRHR-expressing cells, agonist activation read-out. shares compounds with TRHR enhancer-1; further: nearly all actives have a fitted effect of over 75% in size
# Numbers stand for hits; . = inactive; ? = inconclusive; / = not tested or not shown. In the library only some 0.99% were active in any assay of this set; here they are far more common. Unless noted, the call rests on the fitted dose curve; in most records, active means well fitted curve in the direction sought with a large enough effect; inconclusive means small, poorly fitted or top-dose-only effect, or another doubt; inactive means no such curve, though single readings can be large; an effect the other way counts as inactive or inconclusive.
SMILES,TRPML1 inh,TRPV1 PAM,TRPML1 agonist,TRPV1 agonist,TRHR agonist-1,TRHR enhancer-1,TRHR enhancer-2,TRHR agonist-2
CC(=O)Oc1ccc2c(c1)O/C(=C\c1ccncc1)C2=O,.,.,.,.,.,.,.,?
CCCc1cc(=O)oc2c(C)c(OCC(=O)NCCN3CCOCC3)ccc12,.,.,.,.,.,54.4,.,.
COc1cccc(NC(=O)c2oc3ccccc3c2NC(=O)Cc2cccc(C)c2)c1,.,/,.,/,.,.,/,/
O=C(CSc1ccc(-c2cccnc2)nn1)N1CCCc2ccccc21,/,.,/,.,.,41,.,.
Cc1ccc2c(CC(=O)OCC(=O)N(CC(C)C)c3c(N)n(Cc4ccccc4)c(=O)[nH]c3=O)coc2c1,.,.,.,.,.,49,.,?
Cc1cccc(S(=O)(=O)Nc2nc3ccccc3nc2Nc2ccc3c(c2)OCO3)c1,.,.,.,.,.,44,.,.
CCCN1C(=O)/C(=C/c2c(NCCCOC(C)C)nc3c(C)cccn3c2=O)SC1=S,.,.,.,.,.,.,/,/
NC(=O)c1c(NC(=O)CN2CCCC2)sc2c1CCCC2,.,.,.,.,.,.,/,/
COC(=O)c1ccc(/C=C/c2nc3ccccc3c(=O)[nH]2)cc1,.,.,.,.,38,.,.,.
O=C(CCC1N=C2c3ccccc3N=C(SCc3cccc(Cl)c3)N2C1=O)NCc1ccco1 (configuration not stated),.,.,.,.,.,49,.,?
COC(=O)c1cc(NC(=O)c2cccc(C(F)(F)F)c2)c(=O)oc1C,.,.,.,.,.,.,/,/
N#CC1=C(N)Oc2cc(O)c(Cl)cc2C1c1cccnc1 (configuration not stated),.,.,?,.,65,.,.,?
Cc1cccc(Oc2ccc(NC(=O)CCC(=O)OCC(=O)c3ccc(Br)cc3)cc2)c1C,.,/,.,/,.,.,/,/
CCOC(=O)C1C(=O)C=C(/C=C/c2ccc(N(C)C)cc2)CC1c1ccccc1 (configuration not stated),.,.,?,?,73,.,/,/
COc1ccccc1C(=O)N1CCN(Cc2cn[nH]c2-c2ccc(F)cc2F)CC1,.,.,.,.,.,57.0,.,.
CCCCNC(=O)[C@@H]1CC=C[C@@H]2CCN(Cc3ccc(OC)c(OC)c3)C(=O)[C@@H]21,/,/,.,/,/,/,/,/
CCc1ccc2nc(/N=C(\N)NC(=O)c3ccccc3)nc(C)c2c1,.,.,.,.,.,45,.,.
CCOC(=O)N1CCN(c2ccc(Cl)cc2)CC1,.,.,.,?,.,.,/,/
OC(COc1ccccc1)CN1CCN(Cc2ccc3c(c2)OCO3)CC1 (configuration not stated),.,.,.,.,.,.,/,/
CCCn1cccc(C(=O)Nc2ccc(OC)cc2)c1=O,.,.,.,.,.,.,/,/
CN(C(=O)c1cccc(NC(=O)c2ccco2)c1)c1ccccc1,.,.,.,.,34.1,.,.,.
COc1ccccc1Nc1nc(-c2cccs2)cs1,.,.,.,.,.,44,.,.
CC(C)Cn1c(=O)c2sccc2n2c(CCCC(=O)N3CCN(c4ccc(F)cc4)CC3)nnc12,.,/,.,/,.,.,/,/
COc1cccc(NC(=O)CN2C(=O)NC3(CCCCCC3)C2=O)c1,.,/,.,/,/,/,/,/
CC1=C(C(=O)Nc2cccnc2)C(c2ccc(F)cc2)n2nc(SCc3ccccc3F)nc2N1 (configuration not stated),.,/,.,/,.,.,/,/
SMILES,TRPML1 inh,TRPV1 PAM,TRPML1 agonist,TRPV1 agonist,TRHR agonist-1,TRHR enhancer-1,TRHR enhancer-2,TRHR agonist-2
COc1ccc(S(=O)(=O)N2CCCC(C(=O)Nc3ccc(OC)c(OC)c3)C2)cc1 (configuration not stated),.,.,.,.,.,.,/,/
CC(C)(C)OC(=O)[C@H](Cc1ccccc1)NC(=O)c1nc[nH]c1C(=O)NCC(=O)OCc1ccccc1,.,.,.,?,.,.,/,/
CCO[C@H]1OC(C(N)=O)=C[C@@H](C)[C@@H]1CCCO,.,.,.,.,.,33,/,/
Cc1cc(C)n(-c2nc3sc4c(c3c3nnc(SCC(N)=O)n23)CC(C)(C)OC4)n1,.,.,.,.,.,.,/,/
Cc1cccc(NC(=O)CSc2cccc3cccnc23)c1,.,.,.,.,.,.,.,.
Cc1ccc(NC(=O)c2c(-c3ccccc3Cl)noc2C)nc1,.,/,.,/,.,.,/,/
CCS(=O)(=O)Nc1ccc(-c2cn3ccsc3n2)cc1,.,/,.,/,.,.,/,/
CCc1ccccc1N(C)C(=O)c1cc2c(Cl)nc3ccc(C)cc3c2s1,.,/,.,/,.,.,/,/
O=C(Nc1ccc(Cl)cc1Cl)c1ccc2c(=O)n3c(nc2c1)CCC3,.,.,.,.,.,.,.,?
COc1ccccc1C(=O)Oc1ccc2c(c1)O/C(=C\c1ccncc1)C2=O,.,.,.,.,.,.,.,?
COc1cc(/C=C/c2nc3ccccc3s2)cc(OC)c1O,.,.,.,.,32,.,.,?
Cc1nnc(NC(=O)c2sc3nc(-c4cccs4)cc(C(F)(F)F)c3c2N)s1,.,.,51.8,.,51.7,.,.,?
CC(C)c1nnc(N2C(=O)C(O)=C(C(=O)c3cccs3)C2c2ccccc2)s1 (configuration not stated),.,.,?,103.4,169.3,.,/,/
